# Test results published in the supplement of paper PMC10849652.
# About 7,900 targets were measured; listed, in parts, are those with a hit and a random draw of the rest. About 0.6% of all pairs of compound and target were hits. Unmarked numbers belong to inactive results.
# Tests used:
# Test in all cases: log2 fold change, soluble protein after heating vs DMSO (PISA); higher = thermal stabilisation; K562 cells, 10 uM, 30 min; active = over 0.2 and 3.5 SD of the protein, either way, in both replicates (recomputed)
# [1] = compound: CN1CCN(CCOc2cc(OC3CCOCC3)c3c(Nc4c(Cl)ccc5c4OCO5)ncnc3c2)CC1 [saracatinib]
# Procedure, shortened: (§1)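 K562 cells at 2×10^6 cells/mL were given 10 μM compound for 30 min. Aliquots then went through 3 min of heating across 48°C-58°C, were pooled, and were extracted in PBS with 0.5% NP-40 at 4°C, and the supernatant after 21,000xg for 90 min was quantified by TMTpro 16plex LC-MS/MS with channel sums equalised. Thermal stability relative to control samples, from duplicates, is given as log2 fold change.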
# [2] = compound: CN1CCN(c2nc(C3=C(c4c[nH]c5ccccc45)C(=O)NC3=O)c3ccccc3n2)CC1 [sotrastaurin]
# Procedure, shortened: as §1
# [3] = compound: CN1CC[C@H](c2c(O)cc(O)c3c(=O)cc(-c4ccccc4Cl)oc23)[C@H](O)C1 [alvocidib]
# Procedure, shortened: as §1
# [4] = compound: CN1CCc2c(c3ccccc3n2Cc2ccc(C(=O)NO)cc2)C1 [Tubastatin A]
# Procedure, shortened: as §1
# [5] = compound: CNC(=O)C1=CC=CC=C1NC2=NC(=NC=C2Cl)NC3=C(C=C(C=C3)N4CCOCC4)OC
# Procedure, shortened: as §1
# [6] = compound: CNC(=O)c1ccc(Nc2ncc(C(F)(F)F)c(NCc3nccnc3N(C)S(C)(=O)=O)n2)cc1 [defactinib]
# Procedure, shortened: as §1
# [7] = compound: CNCc1ccc(-c2[nH]c3cc(F)cc4c3c2CCNC4=O)cc1 [rucaparib]
# Procedure, shortened: as §1
# [8] = compound: CNc1nc(-c2ccc3c(N)n[nH]c3c2)cc(N2C[C@@H](C(=O)NC3CCCCC3)CC[C@H]2C)n1
# Procedure, shortened: as §1
# [9] = compound: COC(=O)N[C@@H](C)CNc1nccc(-c2cn(C(C)C)nc2-c2cc(Cl)cc(NS(C)(=O)=O)c2F)n1 [encorafenib]
# Procedure, shortened: as §1
# [10] = compound: COC(=O)[C@H](CCSC)NC(=O)C1=C(C=C(C=C1)NC[C@H](CS)N)C2=CC=CC=C2
# Procedure, shortened: as §1
# [11] = compound: COC1=CC=C(C=C1)CN2C=CC3=C2C=C(C=C3)C(=O)NO
# Procedure, shortened: as §1
# [12] = compound: CON(C)C(=O)N1N=C(c2cc(F)ccc2F)S[C@@]1(CCCN)c1ccccc1 [filanesib]
# Procedure, shortened: as §1
# [13] = compound: CO[C@H]1C[C@@H]2CC[C@@H](C)[C@@](O)(O2)C(=O)C(=O)N2CCCC[C@H]2C(=O)O[C@H]([C@H](C)C[C@@H]2CC[C@H](n3cnnn3)[C@H](OC)C2)CC(=O)[C@H](C)/C=C(\C)[C@@H](O)[C@@H](OC)C(=O)[C@H](C)C[C@H](C)/C=C/C=C/C=C/1C [zotarolimus]
# Procedure, shortened: as §1
# [14] = compound: COc1cc(C(=O)O)ccc1NC(=O)[C@@H]1N[C@@H](CC(C)(C)C)[C@](C#N)(c2ccc(Cl)cc2F)[C@H]1c1cccc(Cl)c1F [idasanutlin]
# Procedure, shortened: as §1
# [15] = compound: COc1cc(Nc2ncc3c(n2)-c2ccc(Cl)cc2C(c2c(F)cccc2OC)=NC3)ccc1C(=O)O [alisertib]
# Procedure, shortened: as §1
# [16] = compound: COc1cc2nc(-c3cc(F)ccc3O)nc(N[C@@H]3CNC[C@H]3C(C)(C)O)c2cc1OC
# Procedure, shortened: as §1
# [17] = compound: COc1cc2ncnc(Nc3ccc(F)c(Cl)c3)c2cc1OCCCN1CCOCC1 [gefitinib]
# Procedure, shortened: as §1
# [18] = compound: COc1cccc2cc(-c3nc([C@H]4CC[C@H](C(=O)O)CC4)n4ncnc(N)c34)[nH]c12
# Procedure, shortened: as §1
# [19] = compound: CS(=O)(=O)CCNCc1ccc(-c2ccc3ncnc(Nc4ccc(OCc5cccc(F)c5)c(Cl)c4)c3c2)o1 [lapatinib]
# Procedure, shortened: as §1
# [20] = compound: CS(=O)(=O)N1CCN(Cc2cc3nc(-c4cccc5[nH]ncc45)nc(N4CCOCC4)c3s2)CC1 [pictilisib]
# Procedure, shortened: as §1
# Chain of UniProt Q8IZV5 (Q8IZV5 whole entry, looked up): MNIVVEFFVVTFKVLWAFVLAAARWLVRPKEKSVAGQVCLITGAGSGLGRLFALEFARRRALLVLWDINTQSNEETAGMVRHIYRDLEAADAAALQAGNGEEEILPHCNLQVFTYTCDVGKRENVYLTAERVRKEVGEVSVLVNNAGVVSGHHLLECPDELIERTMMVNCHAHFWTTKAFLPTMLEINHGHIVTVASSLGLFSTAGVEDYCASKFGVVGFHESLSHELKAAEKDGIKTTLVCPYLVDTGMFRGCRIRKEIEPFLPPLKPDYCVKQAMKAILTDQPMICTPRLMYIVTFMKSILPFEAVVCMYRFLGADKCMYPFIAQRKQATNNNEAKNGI
# Chain of UniProt Q9NTJ5 (Q9NTJ5 whole entry, looked up): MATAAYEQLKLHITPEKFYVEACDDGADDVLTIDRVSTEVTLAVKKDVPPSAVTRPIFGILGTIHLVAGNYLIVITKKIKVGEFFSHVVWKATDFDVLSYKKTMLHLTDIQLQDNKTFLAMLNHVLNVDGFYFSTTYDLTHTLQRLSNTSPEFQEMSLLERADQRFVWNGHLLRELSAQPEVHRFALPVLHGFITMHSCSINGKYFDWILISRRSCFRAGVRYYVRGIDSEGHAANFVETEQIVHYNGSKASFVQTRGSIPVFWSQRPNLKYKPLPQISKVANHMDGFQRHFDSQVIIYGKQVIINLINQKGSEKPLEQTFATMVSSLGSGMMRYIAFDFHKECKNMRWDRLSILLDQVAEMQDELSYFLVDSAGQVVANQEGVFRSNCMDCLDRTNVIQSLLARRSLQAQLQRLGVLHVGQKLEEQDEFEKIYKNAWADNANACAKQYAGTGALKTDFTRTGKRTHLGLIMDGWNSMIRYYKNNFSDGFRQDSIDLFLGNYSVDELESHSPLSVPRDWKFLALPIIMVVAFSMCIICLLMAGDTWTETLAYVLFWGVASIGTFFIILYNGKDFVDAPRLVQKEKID
# Chain of UniProt O43665 (O43665 whole entry, looked up): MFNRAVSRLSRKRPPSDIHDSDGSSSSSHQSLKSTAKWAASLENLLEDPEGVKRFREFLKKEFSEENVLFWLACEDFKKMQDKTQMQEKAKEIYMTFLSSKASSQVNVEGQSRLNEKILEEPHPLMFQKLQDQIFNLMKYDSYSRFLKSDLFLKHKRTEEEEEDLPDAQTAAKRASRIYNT
# Chain of UniProt Q9GZR1 (Q9GZR1 whole entry, looked up): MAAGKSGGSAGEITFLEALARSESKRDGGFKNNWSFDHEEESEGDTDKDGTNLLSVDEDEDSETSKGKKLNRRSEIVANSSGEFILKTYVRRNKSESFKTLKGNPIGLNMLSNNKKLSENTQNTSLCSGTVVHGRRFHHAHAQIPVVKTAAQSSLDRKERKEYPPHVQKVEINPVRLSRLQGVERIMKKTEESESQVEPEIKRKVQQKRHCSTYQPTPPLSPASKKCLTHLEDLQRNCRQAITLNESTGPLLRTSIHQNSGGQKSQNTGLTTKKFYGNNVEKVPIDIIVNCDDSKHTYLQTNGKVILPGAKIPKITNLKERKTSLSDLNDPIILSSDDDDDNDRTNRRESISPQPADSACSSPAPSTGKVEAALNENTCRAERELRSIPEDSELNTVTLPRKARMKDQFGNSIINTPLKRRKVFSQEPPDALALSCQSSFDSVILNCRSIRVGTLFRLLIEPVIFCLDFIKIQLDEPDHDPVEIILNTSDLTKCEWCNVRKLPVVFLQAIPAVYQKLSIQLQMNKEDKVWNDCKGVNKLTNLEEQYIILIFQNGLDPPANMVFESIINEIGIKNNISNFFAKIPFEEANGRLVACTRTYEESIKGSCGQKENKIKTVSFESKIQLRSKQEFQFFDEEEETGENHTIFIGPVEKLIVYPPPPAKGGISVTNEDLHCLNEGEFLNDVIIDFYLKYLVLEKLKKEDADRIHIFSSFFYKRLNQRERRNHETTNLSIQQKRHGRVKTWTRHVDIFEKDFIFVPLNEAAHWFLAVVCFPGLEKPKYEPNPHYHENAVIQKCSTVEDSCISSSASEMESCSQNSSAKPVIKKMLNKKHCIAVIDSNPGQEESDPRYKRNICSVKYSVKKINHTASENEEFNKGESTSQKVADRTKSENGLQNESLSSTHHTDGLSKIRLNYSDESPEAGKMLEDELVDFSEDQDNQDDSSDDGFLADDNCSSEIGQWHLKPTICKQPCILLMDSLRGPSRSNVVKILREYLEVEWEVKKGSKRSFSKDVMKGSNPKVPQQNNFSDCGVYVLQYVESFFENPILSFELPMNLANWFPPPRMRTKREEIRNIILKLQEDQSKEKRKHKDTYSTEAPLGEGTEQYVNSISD
# Chain of UniProt Q86VR2 (Q86VR2 whole entry, looked up): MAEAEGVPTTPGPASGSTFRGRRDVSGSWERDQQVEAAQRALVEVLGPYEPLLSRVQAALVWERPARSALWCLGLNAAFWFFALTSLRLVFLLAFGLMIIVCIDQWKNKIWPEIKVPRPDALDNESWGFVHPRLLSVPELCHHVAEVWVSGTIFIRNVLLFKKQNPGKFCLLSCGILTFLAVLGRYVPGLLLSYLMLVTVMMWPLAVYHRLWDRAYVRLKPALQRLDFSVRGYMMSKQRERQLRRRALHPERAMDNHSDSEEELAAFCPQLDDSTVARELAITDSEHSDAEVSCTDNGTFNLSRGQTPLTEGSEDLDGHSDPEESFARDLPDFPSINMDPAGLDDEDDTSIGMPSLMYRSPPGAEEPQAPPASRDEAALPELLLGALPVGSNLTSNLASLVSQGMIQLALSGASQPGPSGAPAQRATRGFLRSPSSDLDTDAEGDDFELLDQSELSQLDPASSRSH
# Chain of UniProt P40938 (P40938 whole entry, looked up): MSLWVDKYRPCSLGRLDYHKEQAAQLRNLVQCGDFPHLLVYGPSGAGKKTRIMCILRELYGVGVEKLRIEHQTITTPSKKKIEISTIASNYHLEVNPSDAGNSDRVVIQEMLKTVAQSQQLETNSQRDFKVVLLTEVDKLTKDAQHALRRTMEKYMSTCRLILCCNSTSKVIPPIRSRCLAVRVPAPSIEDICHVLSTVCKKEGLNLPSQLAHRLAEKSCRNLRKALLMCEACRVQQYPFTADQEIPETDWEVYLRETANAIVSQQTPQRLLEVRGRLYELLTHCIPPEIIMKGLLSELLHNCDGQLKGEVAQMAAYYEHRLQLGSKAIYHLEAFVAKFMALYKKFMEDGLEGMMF
# Chain of UniProt O95470 (O95470 whole entry, looked up): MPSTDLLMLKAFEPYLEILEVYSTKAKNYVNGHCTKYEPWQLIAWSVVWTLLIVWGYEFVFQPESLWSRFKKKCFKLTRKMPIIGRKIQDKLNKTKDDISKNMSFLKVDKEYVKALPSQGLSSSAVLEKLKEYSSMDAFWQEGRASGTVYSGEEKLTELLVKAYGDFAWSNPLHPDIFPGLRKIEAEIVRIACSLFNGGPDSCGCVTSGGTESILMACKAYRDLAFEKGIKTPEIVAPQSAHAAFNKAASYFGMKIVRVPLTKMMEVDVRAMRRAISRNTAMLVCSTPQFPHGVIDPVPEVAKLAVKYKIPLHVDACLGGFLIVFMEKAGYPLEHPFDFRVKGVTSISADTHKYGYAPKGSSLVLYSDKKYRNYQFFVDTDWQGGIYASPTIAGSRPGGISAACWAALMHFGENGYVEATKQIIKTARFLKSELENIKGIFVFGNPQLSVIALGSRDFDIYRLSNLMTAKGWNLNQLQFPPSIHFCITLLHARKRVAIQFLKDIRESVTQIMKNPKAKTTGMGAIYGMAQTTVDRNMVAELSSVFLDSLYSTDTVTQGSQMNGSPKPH
# Chain of UniProt Q8NBX0 (Q8NBX0 whole entry, looked up): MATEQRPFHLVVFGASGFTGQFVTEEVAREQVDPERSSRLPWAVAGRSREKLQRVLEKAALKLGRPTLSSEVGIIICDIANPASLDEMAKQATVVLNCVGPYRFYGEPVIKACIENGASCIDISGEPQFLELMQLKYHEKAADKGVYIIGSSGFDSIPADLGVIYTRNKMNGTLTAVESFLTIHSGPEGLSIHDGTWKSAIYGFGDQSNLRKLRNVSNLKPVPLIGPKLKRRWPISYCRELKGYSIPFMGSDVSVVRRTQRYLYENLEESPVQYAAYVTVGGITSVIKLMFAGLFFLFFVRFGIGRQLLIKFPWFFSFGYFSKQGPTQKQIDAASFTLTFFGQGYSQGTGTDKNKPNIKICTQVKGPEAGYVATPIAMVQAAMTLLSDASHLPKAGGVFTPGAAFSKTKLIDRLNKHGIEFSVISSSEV
# Chain of UniProt Q15418 (Q15418 whole entry, looked up): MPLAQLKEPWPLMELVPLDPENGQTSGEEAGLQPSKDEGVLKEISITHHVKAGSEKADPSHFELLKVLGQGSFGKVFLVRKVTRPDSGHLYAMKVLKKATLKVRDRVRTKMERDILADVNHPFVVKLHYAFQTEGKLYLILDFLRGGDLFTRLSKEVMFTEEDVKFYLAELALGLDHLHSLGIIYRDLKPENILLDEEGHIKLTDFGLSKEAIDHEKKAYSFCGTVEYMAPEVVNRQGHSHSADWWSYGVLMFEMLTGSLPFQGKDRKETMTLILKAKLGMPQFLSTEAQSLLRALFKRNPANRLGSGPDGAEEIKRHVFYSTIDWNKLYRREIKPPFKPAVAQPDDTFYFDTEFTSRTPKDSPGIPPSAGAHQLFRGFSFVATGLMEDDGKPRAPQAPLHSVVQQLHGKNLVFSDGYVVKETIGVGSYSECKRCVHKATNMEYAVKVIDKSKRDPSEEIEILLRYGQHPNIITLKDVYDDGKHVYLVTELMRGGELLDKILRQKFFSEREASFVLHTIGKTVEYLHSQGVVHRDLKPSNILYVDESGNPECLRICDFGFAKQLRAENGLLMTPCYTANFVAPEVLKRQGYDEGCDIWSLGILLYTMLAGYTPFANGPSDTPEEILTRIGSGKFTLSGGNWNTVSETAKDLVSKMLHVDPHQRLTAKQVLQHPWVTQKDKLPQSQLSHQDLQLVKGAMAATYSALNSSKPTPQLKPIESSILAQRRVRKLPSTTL
Target,log2 fold change [1],log2 fold change [2],log2 fold change [3],log2 fold change [4],log2 fold change [5],log2 fold change [6],log2 fold change [7],log2 fold change [8],log2 fold change [9],log2 fold change [10],log2 fold change [11],log2 fold change [12],log2 fold change [13],log2 fold change [14],log2 fold change [15],log2 fold change [16],log2 fold change [17],log2 fold change [18],log2 fold change [19],log2 fold change [20]
RETREG3 (UniProt Q86VR2),0.164,0.035,-0.023,0.022,0.011,-0.015,0.004,-0.011,-0.018,0.032,-0.038,-0.136,-0.053,-0.008,0.029,-0.141,0.035,0.106,0.037,0.102
RGS10 (UniProt O43665),0.033,-0.023,-0.042,0.049,0.014,-0.11,0.038,0,-0.001,-0.002,-0.023,-0.081,0.115,0.086,-0.053,0.003,0.056,-0.014,0.029,-0.028
RPS3A (UniProt P61247),-0.034,0.015,0.171,0.075,0.105,0.192,0.101,0.069,0.047,-0.018,-0.112,0.117,0.006,0.069,-0.052,-0.009,-0.06,-0.152,0.053,-0.078
SCCPDH (UniProt Q8NBX0),-0.063,0.1,-0.057,-0.078,0.206,0.121,-0.081,0.183,-0.041,0.002,0.436 (active),0.139,0.349,0.025,-0.058,-0.026,-0.016,0.076,0.015,0.135
SENP6 (UniProt Q9GZR1),0.028,-0.008,-0.062,0.063,-0.018,-0.131,0.003,-0.034,0.016,0,0.029,0.115,-0.077,0.088,-0.016,0.016,0.028,0.039,0.066,0.076
SGPL1 (UniProt O95470),-0.014,0.03,0.04,-0.031,0.064,0.012,0.1,0.015,0.08,-0.157,-0.064,0.107,-0.011,0.051,-0.046,0.012,0.001,-0.115,0.04,-0.013
SCAF11 (UniProt Q99590),0.075,0.227,1.25 (active),-0.052,-0.077,0.579 (active),0.35,-0.052,0.042,0.188,0.365,0.141,-0.029,0.054,-0.1,-0.028,-0.013,-0.071,0.156,-0.382
RDH10 (UniProt Q8IZV5),0.005,0.016,-0.043,0.04,0.068,-0.002,-0.034,0.072,-0.011,-0.063,-0.007,-0.023,-0.03,-0.14,0.013,0.031,0.083,0.036,0.037,0.009
RFC3 (UniProt P40938),-0.021,0.032,-0.036,0.023,0.031,-0.052,-0.011,0.007,0.062,-0.058,0.125,-0.046,-0.026,-0.088,-0.021,-0.042,0.008,0.024,0.037,0.035
SACM1L (UniProt Q9NTJ5),0.004,0.003,-0.098,-0.026,0.042,-0.08,-0.062,0.007,0.034,-0.046,0.044,-0.081,0.029,-0.027,-0.05,-0.039,0.086,0.023,0.028,-0.038
RPS6KA1 isoform 2 (UniProt Q15418),0.02,-0.067,-0.012,0.005,-0.088,-0.258,-0.108,-0.101,-0.018,-0.015,0.087,-0.022,0.025,-0.016,-0.01,-0.202,-0.062,0,0.013,-0.053
RIC8A isoform 3 (UniProt Q9NPQ8),0.008,-0.223,-0.157,0.108,-0.096,-0.175,0.198,-0.087,0.287,-0.12,-0.007,-0.046,-0.058,-0.032,0.159,-0.095,0.043,0.009,0.001,-0.002
